This excerpt belongs to a sample that is enriched for hits.
LmPK inhibitor: qHTS Assay for Inhibitors of Leishmania Mexicana Pyruvate Kinase (LmPK); 0.37% of 290,000 active; purified LmPK, Kinase-Glo ATP luminescence, 1 h; AID 1721, 2009; Potency, µM (titrated, usually from 57.5 µM), hits mostly inhibitors; Q27686
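Purified LmPK (0.1 nM) converted ADP (0.1 mM) to ATP with PEP (0.5 mM) in imidazole buffer pH 7.2 with KCl and MgCl2, 1 h at room temperature. ATP was read by Kinase-Glo luminescence; data normalized to uninhibited and no-enzyme controls.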
Cycloheximide cs: Cycloheximide Counterscreen for Small Molecule Inhibitors of Shiga Toxin; cell reporter, cycloheximide protein synthesis inhibition counterscreen; max response, %; 12% of 300,000 active; AID 2314, 2010; in the data active = max response mostly above about 13%, no sharp cut-off; inactive = mostly below about 14%; also: read at 38.3 µM for the half of the compounds with a filed dose
Shiga toxin inh: A qHTS for Small Molecule Inhibitors of Shiga Toxin; 9.2% of 290,000 active; inhibition, % at 38.7 µM; Vero cells, Shiga toxin protein synthesis inhibition reporter; in the data active = inhibition mostly above about 28%, no sharp cut-off; inactive = mostly below about 43%
RE007 growth inh: qHTS Assay for Inhibitors of the HIV-1 protein Vpr | S. pombe RE007 Vpr strain, BacTiter-Glo ATP luminescence, 24 h | Potency, µM (highest dose often 92.2 µM), hits mostly inhibitors | 0.21% of 360,000 active | AID 651644, 2012; active = well fitted falling curve with a large enough effect; inconclusive = small, poorly fitted or top-dose-only effect; inactive = no such curve, though single readings can be large or run the other way; also: nearly all actives have a fitted effect of over 50% in size
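Fission yeast RE007 carrying one integrated HIV-1 vpr copy, seeded at OD 0.01 in PMG+AL medium with 23 nL pinned compound. Grown 24 h at 30 degrees; viability read by BacTiter-Glo luminescence after 5 min.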
TbPYK inhibitor: qHTS of Trypanosoma Brucei Inhibitors; TbPYK enzyme, Kinase-Glo Plus ATP luminescence, 45 min; Potency, µM (highest dose often 76.8 µM), most hits filed as inhibitors; 0.12% of 410,000 active; AID 624173, 2012; also: nearly all actives have a fitted effect of over 50% in size
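Enzyme and substrate buffer are dispensed first and compound is pin-transferred. ADP at 130 uM final then starts the reaction, which runs 45 min at room temperature. Detection reagent is added for 10 min before luminescence is imaged.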
FBPA Giardia inh: qHTS Assay for Inhibitors of Fructose-1,6-bisphosphate Aldolase from Giardia Lamblia; A8B2U2; purified Giardia FBPA; Potency, µM (titrated, usually from 59.6 µM), actives largely listed as inhibitors; 0.71% of 290,000 active; also: nearly all actives have a fitted effect of over 55% in size
Target sequence (A8B2U2 whole entry, looked up): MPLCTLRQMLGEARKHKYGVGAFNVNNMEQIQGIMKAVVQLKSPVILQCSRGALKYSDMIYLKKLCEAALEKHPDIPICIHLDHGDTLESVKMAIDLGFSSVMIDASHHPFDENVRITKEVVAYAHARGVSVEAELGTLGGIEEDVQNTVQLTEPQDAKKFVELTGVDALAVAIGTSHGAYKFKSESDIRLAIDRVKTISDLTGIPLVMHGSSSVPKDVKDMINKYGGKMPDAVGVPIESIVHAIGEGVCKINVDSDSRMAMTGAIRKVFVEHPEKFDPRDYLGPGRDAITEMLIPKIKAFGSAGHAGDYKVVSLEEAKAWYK
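40 nM FBPA preincubated 10 min at RT with compound (up to 57.5 uM final), then substrate plus GAPDH/TPI/NAD/arsenate coupling and diaphorase/resazurin added. Fluorescence read after 20 min at RT, 525/598 nm.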
Hits are given with their value; - = inactive; ? = inconclusive; . = no result given; + = active, no number; [ ] = another dose, or the depositor's remark. Unless noted, calls follow the shape of the dose curve; as a rule, active = well fitted curve in the direction sought with a large enough effect; inconclusive = small, poorly fitted or top-dose-only effect, or another doubt; inactive = no such curve, though single readings can be large; an effect the other way counts as inactive or inconclusive.

SMILES	LmPK inhibitor	Cycloheximide cs	Shiga toxin inh	RE007 growth inh	TbPYK inhibitor	FBPA Giardia inh
CCOC(=O)c1c(C)oc2nc(C)nc(NCCCN3CCN(c4cc(C)ccc4C)CC3)c12	.	.	.	.	-	.
Nc1ccccc1SCc1ccccc1	-	72	89	-	-	-
O=C1C2C3C=CC(C4CC34)C2C(=O)N1/N=C/c1cccs1 (centres undefined)	-	51	49	-	-	-
O=C(O)c1cccc(NC(=O)C2CCCO2)c1 (centres undefined)	-	-	-	-	-	-
O=C(N/N=C/c1cn(-c2ccccc2)nc1-c1ccccc1)c1ccco1	-	21	42	-	-	-
Oc1ccccc1-c1cc(-c2ccccc2)no1	-	47	+	-	-	-
CCCCCn1c(=O)c(C(=O)Nc2ccccc2S(N)(=O)=O)c(O)c2ccccc21	-	17.5	84.3	-	-	-
COC(=O)c1ccc2[nH]ccc2c1	-	-	-	-	-	-
CCc1c(C)sc2c1CCN(Cc1cccc(OC)c1)C2c1ccccc1 (centres undefined)	.	.	.	.	-	.
CCOC(=O)Cn1nc(C)c(NC(=O)COc2ccc(Cl)cc2C)c1C	.	.	.	.	-	.
CCOc1ccc(NC(=O)c2cc(OC)nc3ccccc23)cc1	-	-	-	-	-	-
C/C(=N\NC(=O)c1ccn(C)n1)c1ccc(NC(=O)c2cccc(F)c2)cc1	-	58.2	169.9	-	-	.
COc1ccc(C(=O)NNC(=O)C(Cc2ccc(O)cc2)NC(=O)c2ccccc2NC(=O)c2ccc(OC)cc2)cc1 (centres undefined)	-	-	-	-	-	-
Cc1ccnc2nc(C(=O)Nc3ccc(N4CCOCC4)cc3)nn12	?	27.6	74.3	-	?	-
Cc1cc(C(=O)N/N=C/c2cccc([N+](=O)[O-])c2)c(C)o1	-	-	-	-	-	-
COc1ccc(Br)cc1-c1noc(-c2ccncc2)n1	-	-	-	-	-	-
COc1ccc(NC(=O)Nc2ccc3c(c2)CCC3)cc1	-	27	36	-	-	.
Cc1ccc(-c2cc(O)cc3sc(=O)oc23)cc1C	-	-	-	40µM	-	-
Cc1cc(C)c(/C=C/c2onc(C)c2S(=O)(=O)N2CCC(C(=O)N(C)Cc3ccccc3)CC2)c(C)c1	.	.	.	.	-	.
Cc1cc(C(=O)N/N=C2\CC(=O)CC(C)(C)C2)c(C)n1-c1ccc(F)cc1	-	-	-	-	-	-
COc1ccc(C(=O)Oc2c(CN3CCOCC3)cc(Cl)c3cccnc23)cc1	-	-	-	-	-	-
COc1cccc(CNCc2cccc(OC)c2O)c1O	.	.	.	-	-	.
Cc1ccc(SCCC(=O)NCCSCc2ccco2)cc1	-	-	-	-	-	-
COc1cccc2oc3ccc(C#Cc4ccccn4)cc3c(=O)c12	-	66	47	-	-	-
O=C(NN=C(c1ccccc1)c1ccccn1)c1ccccc1	.	.	.	?	-	.
SMILES	LmPK inhibitor	Cycloheximide cs	Shiga toxin inh	RE007 growth inh	TbPYK inhibitor	FBPA Giardia inh
Cc1cc(C)c(C(=O)CSc2nnc(N)s2)c(C)c1	-	-	-	-	-	-
COc1ccc(/C(=C\C(=O)O)c2nccc3cc(OC)c(OC)cc23)cc1OC	.	.	.	.	.	-
O=C(NCc1ccco1)c1noc2c1CCCCC2	-	33.0	39.9	-	-	-
c1ccc(-c2csc(CN3CCCCC3)n2)cc1	.	.	.	-	-	.
COc1cccc(/C=N/NC(=S)NC2CC3CCC2C3)c1OC (centres undefined)	-	-	-	-	-	-
O=C(CSc1nc(-c2ccccc2)nc2ccc(F)cc12)Nc1cccc(C(=O)O)c1	-	-	-	-	-	-
Cc1ccc(-c2nnc(Nc3ccccc3)o2)cc1	14µM	24	-	?	-	-
CN(C(=O)c1ccccc1Cl)C1CCCCC1	-	13	-	-	-	-
Cc1ccc2nc(SC(C)C(=O)N3CCOCC3)[nH]c2c1 (centres undefined)	-	43.9	79.3	-	-	-
COc1ccccc1-c1nnc(NC(=O)C(C)C)s1	-	-	-	-	-	-
CC(C)Oc1ccc(CNC(=O)c2ccc3nc(C(C)C)oc3c2)cc1	.	.	.	.	-	.
O=C(NCc1ccco1)c1cccc(NC(=O)c2ccccc2)c1	-	-	-	-[3.69 µM]	.	-
c1ccc(-c2nc3ccccc3[nH]2)cc1	?	31.4	46.7	-	-	-
c1ccc(COc2ccc(CNn3cnnc3)cc2)cc1	-	25.7	65.1	-	-	-
CCN1CCN(Cc2c(O)ccc3c2O/C(=C\C=C\c2ccccc2)C3=O)CC1	-	33	-	-	-	-
COc1ccc(C(=O)N/N=C/c2ccc3cccc(OCc4ccccc4)c3n2)cc1	-	21.5	60.6	-	-	-
c1ccc(-c2csc(N3CCSCC3)n2)cc1	-	44.5	89.8	-	?	-
Cc1ccc(Nc2cc(C(=O)NC3CCCC3)c3ccccc3n2)cc1C	.	.	.	.	-	.
CCOc1ccccc1NC(=O)Nc1ccc2c(c1)CCC2	-	39	54	-	-	.
CCc1ccc(-c2nc(-c3ccncc3)no2)cc1	-	41.8	85.4	-	-	-
Cc1cccc(NC(=O)c2ccc(S(=O)(=O)N(C)C)cc2)c1	-	16	-	-	-	-
Cc1cc2c([nH]c3ccccc32)c2c1OC(C)(C)C=C2	-	47	87	?	-	-
COc1ccc(NC(=O)NCc2ccccc2F)cc1OC	-	-	-	-	-	-
O=C(O)CCSC(=S)N1CCOCC1	-	-	-	-	-	-
Cc1ccc(-c2cc(-c3ccccc3)no2)c(O)c1	-	43	-	-	-	-
SMILES	LmPK inhibitor	Cycloheximide cs	Shiga toxin inh	RE007 growth inh	TbPYK inhibitor	FBPA Giardia inh
O=C(N/N=C/c1cc([N+](=O)[O-])ccc1Cl)c1cnccn1	-	-	-	-	-	-
COc1ccc(-c2ccc(SCC(=O)NC3CCCCC3)nn2)cc1OC	-	37	65	-	-	-
O=C1CC(c2ccco2)CC2=C1C(c1ccncc1)n1nc(C(F)(F)F)nc1N2 (centres undefined)	.	-	-	.	.	.
COc1cccc2cc(-c3nc(-c4ccccc4F)no3)c(=O)oc12	.	.	.	.	-	.
Cc1ccc(C2=NN(CC(=O)NCCc3ccccc3)C(=O)CC2)cc1	.	.	.	.	-	.
O=C(CCSc1ccccc1)Nc1nccs1	-	19.1	-	-	-	-
Nc1ccc(Cl)c(NC(=O)c2cccs2)c1	-	16	+	-	-	-
COc1cccc(C(=O)Nc2nnc(-c3ccccc3)s2)c1	-	33.5	112.2	-	-	-

High-throughput results from PubChem.
